The structures appear in SMILES notation. Screen size: about 340,000 compounds; about 2,100 (0.62%) were called active.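 The calls were made as follows: active = first-screen hits whose inhibition reached a set limit at any dose in the follow-up dose series; inconclusive = inhibition above the set first-screen limit but never retested; inactive = the rest.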 The list is a sample of the results. Entries with a potency or affinity are not part of this list.

This assay deals with Rac GTPase-activating protein 1 (Homo sapiens) (UniProt Q9H0H5). In words: blockers of MgcRacGAP-driven Rac1 GTP hydrolysis – biochemical, ADP Hunter fluorescence, primary and confirmatory, confirmation (AID 624330).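 Also: fluorescence reports GDP produced by GAP-driven GTP hydrolysis.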 The note with it: MgcRacGAP-stimulated Rac1 GTP hydrolysis, at 30 µM, stronger effect = higher value, GST-tagged Rac1 F28L mutant substrate.
Sequence of Rac GTPase-activating protein 1 (Homo sapiens) (Q9H0H5 whole entry, looked up): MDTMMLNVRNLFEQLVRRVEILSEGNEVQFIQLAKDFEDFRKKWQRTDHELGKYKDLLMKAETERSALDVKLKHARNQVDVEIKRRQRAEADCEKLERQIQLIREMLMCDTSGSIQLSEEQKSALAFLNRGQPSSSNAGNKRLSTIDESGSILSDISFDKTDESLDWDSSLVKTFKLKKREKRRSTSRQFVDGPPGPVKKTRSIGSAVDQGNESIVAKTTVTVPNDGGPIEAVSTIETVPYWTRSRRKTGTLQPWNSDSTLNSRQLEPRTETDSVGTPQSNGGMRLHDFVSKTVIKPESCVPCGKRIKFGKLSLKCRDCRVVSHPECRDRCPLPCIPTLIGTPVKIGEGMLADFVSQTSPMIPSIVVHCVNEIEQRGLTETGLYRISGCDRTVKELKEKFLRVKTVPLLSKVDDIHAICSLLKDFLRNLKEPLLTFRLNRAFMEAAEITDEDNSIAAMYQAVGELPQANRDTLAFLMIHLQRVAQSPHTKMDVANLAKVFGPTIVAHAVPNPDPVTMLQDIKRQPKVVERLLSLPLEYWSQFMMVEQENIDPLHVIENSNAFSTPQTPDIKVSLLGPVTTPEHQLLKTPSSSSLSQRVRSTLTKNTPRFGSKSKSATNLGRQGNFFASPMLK
Consider `CC(c1nnc(SCC(=O)NC(=O)NCc2ccco2)n1-c1ccc(Cl)cc1)N(C)C` (configuration not stated), for which the inhibition – broadly, the relative decrease from the control value, in per cent – was 4.03% (inactive).

As for `CCC(=Cc1ccccc1O)c1ccncc1`, the inhibition was 2.41% (inactive).

`CC/C(=C\c1ccc(Cl)cc1)c1ccncc1`: the inhibition was 5.22% (inactive). Next, `CCOC(=O)C(NC(C)=O)C(=O)Nc1ccc(C(C)(C)C)cc1` (configuration not stated): 15.1% (inactive); `C[C@H](CO)N1C[C@H](C)[C@@H](CN(C)S(=O)(=O)c2ccc(F)cc2)Oc2ccc(NC(=O)NC3CCCCC3)cc2C1=O`: 6.3% (inactive). Next, `CC(C)(Oc1ccc(Cl)cc1)C(=O)N(Cc1ccccc1)c1ccccn1`: 1.14% (inactive); `Cc1ccc2sc(NNC(=O)c3cc(=O)c4ccccc4o3)nc2c1C`: 24.2% (inactive). Turning to `Cc1cc(C)c2nc(NNC(=O)c3cc(=O)c4ccccc4o3)sc2c1`, the inhibition was 10.6% (inactive). Next, `Cc1ccc(C)c(OCCCN2CCNCC2)c1`: 7.95% (inactive); `Cc1ccc(C)c(OCCCN2CCCC2)c1`: 19.9% (inactive); `Cc1ccc(OCCCCN2CCCCC2)c(Br)c1`: 6.79% (inactive). Consider `Cc1cc(OCCCN2CCCC2)ccc1Cl`, for which the inhibition was 7.71% (inactive). Next, `Cc1ccc(C)c(OCCCCN2CCNCC2)c1C`: 4.36% (inactive); `Cc1cc(C)c(OCCCCN2CCNCC2)c(C)c1`: 8.89% (inactive). Next, `Cc1ccc(C(C)C)c(OCCCCCN2CCOCC2)c1`: 7.81% (inactive); `Clc1ccc(OCCCN2CCCC2)cc1Cl`: -13.7% (inactive); `Cc1cc(C)n2c(SCC(=O)Nc3ccccc3C#N)nnc2n1`: 2.29% (inactive). Next, `COc1ccc(CCN2CCCn3c2nc2c3c(=O)[nH]c(=O)n2C)cc1OC`: 6.67% (inactive). With `CCC1(NC(C)=O)CC2CC1CC2NC(C)=O` (configuration not stated), the inhibition is 1.95% (inactive). On to `CCCC(C)NC(=O)COC(=O)c1ccccc1SCC(=O)NC(C)CCC` (configuration not stated), for which the inhibition was 2.85% (inactive).

`Cc1ccc(P(=O)(O)c2ccc(C)cc2)cc1`: the inhibition is 8.6% (inactive). Turning to `Cc1ccccc1OCCOCCN1CCCCCC1`, the inhibition is -5.57% (inactive). As for `Cc1ccccc1OCCCN1CCCC1`, the inhibition is 26.5% (inactive).

Take `Cc1ccc(OCCCCN2CCCCC2)c(C)c1`: the inhibition is 2.28% (inactive). Next, `Cc1ccc(OCCN2CCCCCC2)c(C)c1`: 10.9% (inactive). Next, `CC1CCCN(C(=O)C2CCN(Cc3ccc4c(c3)OCO4)CC2)C1` (configuration not stated): 5.33% (inactive); `COc1ccc(C(=O)Nc2c(C(C)(C)C)nn(C)c2C(C)(C)C)cc1`: 10.2% (inactive). For `CCOC(=O)C1CCN(S(=O)(=O)c2ccc(Cl)cc2)CC1`, the inhibition is 4.24% (inactive). Next, `CCOC(=O)c1sc2nc(CSc3ccccc3)nc(N3CCC(C(N)=O)CC3)c2c1C`: -5.99% (inactive); `Cc1sc2nc(CSc3ccccc3)nc(N3CCN(C)CC3)c2c1C`: 7.15% (inactive). Next, `C=CCOc1ccc(/C(CC)=N/O)cc1OC`: 3.46% (inactive); `COc1cc(C(=O)C(=O)c2ccc(O)c(OC)c2)ccc1O`: 13.4% (inactive). Next, `COc1cc(C(=O)OCCN2CCCCC2)ccc1O`: 21.2% (inactive); `CC/C(=N\O)c1ccc(OC)c(OC)c1`: 8.04% (inactive); `COc1ccc(C(=O)Nc2ccc(Oc3nc(C)nc4sc(-c5ccccc5)cc34)cc2)cc1OC`: 2.99% (inactive). Consider `CC(C)(C)NC(=O)C(c1ccc(O)cc1)N(C(=O)CCC(=O)Nc1nccs1)c1cccc(F)c1` (configuration not stated), for which the inhibition is 8.98% (inactive). Take `COc1cc(/C=N/n2c(-c3ccccc3)n[nH]c2=S)cc(OC)c1OC`: the inhibition is 14.2% (inactive). Take `COc1cc(/C=N/N2CCCCC2)cc(OC)c1O`: the inhibition is 17.9% (inactive). Turning to `COc1cc(/C=N/n2c(C)nnc2C)cc(OC)c1OC`, the inhibition is 3.62% (inactive). Take `COc1ccc(/C=N/n2c(-c3cc(C)[nH]n3)n[nH]c2=S)cc1`: the inhibition was 21.4% (inactive). For the compound `O=C(COc1ccc(Cl)cc1)Nc1ccc(C(=O)NCc2cccnc2)cc1`, the inhibition was 9.05% (inactive). As for `COc1ccc(NC(=O)c2cccc3ccccc23)cc1OC`, the inhibition is -23.3% (inactive). Consider `O=C(O)CCS(=O)(=O)c1ccccc1Cl`, for which the inhibition was -0.02% (inactive). As for `COc1cccc(N(CC(=O)N2CCN(C)CC2)S(=O)(=O)c2ccc(C)cc2)c1`, the inhibition is -2.09% (inactive). Next, `Cc1ccc(S(=O)(=O)N2CCN(c3ccc(C(=O)N4CCOCC4)cc3[N+](=O)[O-])CC2)cc1`: 3.02% (inactive); `CC(=O)Nc1nonc1NC(=O)CSc1ncn[nH]1`: 1.36% (inactive); `CCOC(=O)C1C(=O)N(C(=O)c2ccc(OC)cc2)CC1c1ccccc1` (configuration not stated): 3.29% (inactive). In the case of `O=C(C[C@@H]1C/C=C\C[C@H](NC(=O)OCC2c3ccccc3-c3ccccc32)C(=O)OC[C@H]2CCCN2C1=O)NCCO`, the inhibition was 5.33% (inactive). Next, `O=C(N/N=C\c1cccnc1)c1ccc(Cl)cc1Cl`: 8.54% (inactive); `CC(C)/C=C(/C(=O)c1ccc(Cl)cc1Cl)n1cncn1`: 7.69% (inactive). With `CN(C)c1ccc(/C=C(/C(=O)c2ccc(Cl)cc2Cl)n2cncn2)cc1`, the inhibition was 3.83% (inactive). Next, `COc1ccc(/C=C(/C(=O)c2ccc(Cl)cc2Cl)n2cncn2)cc1`: 11.7% (inactive); `CCN(CC(=O)NCc1cccs1)C(=O)c1cccc(S(=O)(=O)N2CC(C)OC(C)C2)c1` (configuration not stated): -2.83% (inactive); `O=C(Cn1ncc2c1-c1ccccc1OC2)N1CCc2ccccc21`: 2.35% (inactive). Next, `CCCCOc1ccc(C(=O)N/C(=C/C=C/c2ccccc2)C(=O)NCCCO)cc1`: 12.1% (inactive); `O=S1c2ccccc2Nc2ccccc21`: 18.2% (inactive). In the case of `COC(=O)/C(C#N)=C1/C=Cc2ccccc2N1`, the inhibition was -5.37% (inactive). Next, `O=C(Cn1cc(C(=O)C(F)(F)F)c2ccccc21)Nc1ccccc1F`: 13.4% (inactive); `O=C(O)C1(C(=O)O)CCCC1`: 1.88% (inactive). Next, `NC[C@H]1O[C@H](O[C@H]2[C@H](O)[C@@H](O[C@H]3O[C@H](CO)[C@@H](O)[C@H](N)[C@H]3O)[C@H](N)C[C@@H]2N)[C@H](N)C[C@@H]1O`: 6.29% (inactive); `O=C(CCCCO)CCCCCCCC[C@H]1N[C@H](CO)[C@H](O)[C@@H]1O[C@@H]1O[C@H](CO)[C@@H](O)[C@H](O)[C@H]1O`: 6.38% (inactive); `Cc1ccc(S(=O)(=O)N2CCN(C(=O)c3ccc(N4CCCCC4)c([N+](=O)[O-])c3)CC2)cc1`: 6.99% (inactive).

The values above are taken from PubChem BioAssay AID624330 (Southern Research Specialized Biocontainment Screening …, 2012).
